Source: PubChem (National Center for Advancing Translational Sciences (NCATS))
SW480 rerep: inducers of DNA re-replication in SW480 colon cancer cells | AID 624297 | 340,000 tested, 1.8% active | SW480 DNA re-replication, Hoechst DNA content imaging, 48 h | Potency, µM (highest dose often 46.1 µM), for inactives: top-dose re-replication activation, actives largely listed as activators; further: potency means the concentration at half of the fitted maximal effect; % of control where 0% means no effect; nearly all actives have a fitted effect of over 55% in size
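SW480 cells exposed to compounds for 48 hr at 37 C, 5% CO2, then Hoechst-stained 40 min. Nuclear DNA content imaged by fluorescence scanning (405 nm excitation, 500-530 nm emission); re-replication scored as increased high-intensity nuclei.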
TDP1 cell CPT: DT40-hTDP1 cell growth loss with CPT | chicken DT40 Tdp1-/-;hTDP1 cells + 20 nM CPT, ATP luminescence, 48 h | Potency, µM (top dose mostly 46.2 µM), inactives show at the top dose activity change, negative = growth inhibition, most hits filed as inhibitors | 420,000 tested, 12% active; further: potency means the concentration at half of the fitted maximal effect; on the % scale 0 is the no-effect control and ±100 the full control effect; nearly all actives have a fitted effect of over 55% in size
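Chicken DT40 Tdp1-/- cells complemented with human TDP1, 400 cells/well, exposed to compounds plus 20 nM camptothecin for at least 48 h at 37 C; viability read as ATP content by CellTiter-Glo luminescence.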
DT40 TDP1 no CPT: qHTS for Inhibitors of human tyrosyl-DNA phosphodiesterase 1 (TDP1): qHTS in cells in absence of CPT | DT40 Tdp1-/- hTDP1 cells, no CPT, ATP luminescence, 48 h | Potency, µM (highest dose often 46.2 µM), inactives show at the highest dose activity change, negative = growth inhibition, most hits filed as inhibitors | 420,000 tested, 15% active; further: potency means the concentration at half of the fitted maximal effect; on the % scale 0 is the no-effect control and ±100 the full control effect; nearly all actives have a fitted effect of over 55% in size
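DT40 Tdp1-/-;hTDP1 cells, no CPT (DMSO vehicle only), 400 cells/well; compounds pin-transferred; ≥48 hr, 37 °C; CellTiter-Glo 30 min RT dark, luminescence read.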
MCF10A rerep: inducers of DNA re-replication in MCF 10A breast cells; Potency, µM (top dose mostly 46.1 µM), for the others: at the highest dose activity, positive = re-replication, hits mostly activators; 350,000 tested, 2.9% active; MCF 10A DNA re-replication, Hoechst nuclear intensity, 48 h; further: potency means the concentration at half of the fitted maximal effect; % of control where 0% means no effect; nearly all actives have a fitted effect of over 50% in size
Chronic BCR inh: inhibitors of chronic active B-cell receptor signaling; ABC-DLBCL IkBa-CBG/CBR reporter, luminescence ratio, 4 h; Potency, µM (top dose mostly 46.1 µM), for inactives: top-dose activity change, negative = inhibition, usual class: inhibitors; 340,000 tested, 0.05% active; AID 493014; active means well fitted inhibition curve with a large enough effect in the signal ratio, with a control signal flat, not every such curve was filed as active; inconclusive means small, poorly fitted or top-dose-only effect, or effect the other way, or a change in a side signal; the % refers to the signal ratio;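 further: potency means the concentration at half of the fitted maximal effect; plate controls were basal doxycycline-induced cells for no effect and cells given 10 µM MG132 for full effect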
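Doxycycline induced both beetle luciferases in TMD8 lymphoma cells; IKK-driven degradation limits the IkappaBalpha-fused green signal, while red luminescence normalises for cell number and nonspecific effects. Compounds tested up to 46 uM, 4 hrs.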
IL-1B inflam inh: blocks inflammasome-driven IL-1 beta release. 360,000 tested, 4.7% active. AID 743279. THP-1 LPS/ATP IL-1B secretion, AlphaLISA, 16 h; active compounds read low. activity change, % at 57.5 µM; in the data active means activity change below about -50%; inconclusive means mostly about -30% to -49%; further: on the % scale 0 is the no-effect control and ±100 the full control effect
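THP-1 cells pretreated 1 hr with compounds (up to 57.5 uM final), then stimulated with LPS (250 ng/mL final) plus ATP (1.25 mM final); secreted IL-1B measured by AlphaLISA after 16 hr, decreased signal indicating inhibition.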
An asterisk follows results filed as active; ! = repeats disagree; [ ] = another dose, or the depositor's remark. This is a sample that favours compounds with a hit; in the whole collection about 19% have one here. Unless noted, the call rests on the fitted dose curve; in most records, active means well fitted curve in the direction sought with a large enough effect; inconclusive means small, poorly fitted or top-dose-only effect, or another doubt; inactive means no such curve, though single readings can be large; an effect the other way counts as inactive or inconclusive.

CCOC(=O)[C@@H]1[C@H]2COc3ccccc3[C@H]2N2C(=O)N(c3ccc(C(F)(F)F)cc3)C(=O)[C@]12C was read as SW480 rerep 1%, TDP1 cell CPT 18µM*, DT40 TDP1 no CPT 15µM*, MCF10A rerep -3%, Chronic BCR inh 29% and IL-1B inflam inh -22.
For O=C(Cc1cccs1)Nc1nnc(-c2ccc(F)cc2)s1 the results were SW480 rerep -8%, TDP1 cell CPT 13%, DT40 TDP1 no CPT 4%, MCF10A rerep -3%, Chronic BCR inh inconclusive and IL-1B inflam inh 49.
`CC(C)(C)[C@H]1C=C(C(=O)O)O[C@@H](OCc2ccc(CO)cc2)C1` gave SW480 rerep -2%, TDP1 cell CPT -3%, DT40 TDP1 no CPT 1%, MCF10A rerep -2% and IL-1B inflam inh 15.
`COC(=O)C1[C@@H](OC)C(OC(=O)COc2ccc(OC)cc2)C[C@@H]2CN3CCc4c([nH]c5cc(OC)ccc45)[C@H]3C[C@H]12` (some centres not stated) gave SW480 rerep 0% and MCF10A rerep 18%.
`C/C(Cl)=C/Cn1c(SC(C)C)nc2c1c(=O)[nH]c(=O)n2C` gave SW480 rerep -3%, TDP1 cell CPT inconclusive, DT40 TDP1 no CPT 16µM*, MCF10A rerep 5%, Chronic BCR inh inconclusive and IL-1B inflam inh 14.
`COc1cccc(-c2cccc(NC(=O)C3CCN(Cc4ccc(CO)o4)CC3)c2)c1` gave SW480 rerep -2%, TDP1 cell CPT -13%, DT40 TDP1 no CPT 8%, MCF10A rerep 1%, Chronic BCR inh 0% and IL-1B inflam inh -20.
`Cc1nnc(-c2cccc(Br)c2)c2cn(-c3ccc(Br)cc3)nc12` gave SW480 rerep -9%, TDP1 cell CPT inconclusive, DT40 TDP1 no CPT 15µM*, MCF10A rerep 3%, Chronic BCR inh 7% and IL-1B inflam inh 43.
CCC(CC)C(=O)N(C)c1c(C)nc2c(OCC(=O)N(C)C)cccn12 was read as TDP1 cell CPT -15%, DT40 TDP1 no CPT 0% and IL-1B inflam inh 11.
Screening CCOC(=O)c1c(NC(=O)c2cc(-c3ccc(OC)c(OC)c3)on2)sc2c1CCCC2 returned TDP1 cell CPT 3% and DT40 TDP1 no CPT -23%.
`Cc1noc(C)c1COC(=O)c1ccc(S(=O)(=O)NCc2ccco2)cc1` gave SW480 rerep 0%, TDP1 cell CPT 16µM*, DT40 TDP1 no CPT inconclusive, MCF10A rerep inconclusive, Chronic BCR inh -7% and IL-1B inflam inh -4.
COc1ccc(N2Cc3cccc(C(=O)Nc4ccc(F)cc4)c3C2=O)cc1 was read as TDP1 cell CPT 10µM* and DT40 TDP1 no CPT 8.2µM*.
For Cc1ccc(C)c(S(=O)(=O)N2CCCOC2CNC(=O)C(=O)NCCC2=CCCCC2)c1 (configuration not stated) the results were SW480 rerep 4%, TDP1 cell CPT inconclusive, DT40 TDP1 no CPT 23µM*, MCF10A rerep 2%, Chronic BCR inh -4% and IL-1B inflam inh 0.
`Cc1cccc([C@H]2[C@@H]3C=CCC[C@@H]3C(=O)N2Cc2ccccc2)c1` gave SW480 rerep 6%, TDP1 cell CPT inconclusive, DT40 TDP1 no CPT inconclusive, MCF10A rerep inconclusive, Chronic BCR inh 0% and IL-1B inflam inh 22.
CCc1ccc(NC(=O)C2CCN(c3nc(-c4ccc(OC)cc4)no3)CC2)cc1 was read as TDP1 cell CPT 0% and DT40 TDP1 no CPT -4%.
`COC(=O)N/N=C/c1cn(CCOc2ccccc2OC)c2ccccc12` gave SW480 rerep -22%, TDP1 cell CPT -17%, DT40 TDP1 no CPT -14%, MCF10A rerep inconclusive, Chronic BCR inh -8% and IL-1B inflam inh 15.
`C=C1c2ccccc2NC(=S)N1Cc1ccc2c(c1)OCO2` gave SW480 rerep 2%, TDP1 cell CPT -27%, DT40 TDP1 no CPT 4.1µM*, MCF10A rerep -4%, Chronic BCR inh 0% and IL-1B inflam inh -18.
`CN1CCN(c2ncc3nc(-c4cccs4)c(=O)n(C[C@H]4CCCO4)c3n2)CC1` gave TDP1 cell CPT 12µM* and DT40 TDP1 no CPT 5.2µM*.
Cc1ccccc1CN1CCc2cc([N+](=O)[O-])ccc21 was read as SW480 rerep 2%, TDP1 cell CPT inconclusive, DT40 TDP1 no CPT 18µM*, MCF10A rerep 7%, Chronic BCR inh 13% and IL-1B inflam inh -13.
`CCOc1ccc(CSCCNC(=S)Nc2ccccc2)cc1` gave SW480 rerep 0%, TDP1 cell CPT 23µM*, DT40 TDP1 no CPT 23µM*, MCF10A rerep 0%, Chronic BCR inh -2% and IL-1B inflam inh 4.
Screening O=c1[nH]c(CSc2ncnc3sc(-c4ccccc4)cc23)nc2ccccc12 returned SW480 rerep 2%, TDP1 cell CPT 16µM*, DT40 TDP1 no CPT 13µM*, MCF10A rerep inconclusive, Chronic BCR inh 1% and IL-1B inflam inh 28.
CCN(CC)c1c([N+](=O)[O-])c(=O)n(C)c2ccccc12 was read as SW480 rerep inconclusive, TDP1 cell CPT 7%, DT40 TDP1 no CPT inconclusive, MCF10A rerep 1%, Chronic BCR inh inconclusive and IL-1B inflam inh 0.
OC(c1ccccc1)(c1ccccc1)C1CCN(CCCOc2ccccc2Cl)CC1 was read as TDP1 cell CPT 21µM*, DT40 TDP1 no CPT 16µM* and IL-1B inflam inh inconclusive.
`CC1CCN(CCOc2ccc(OCc3ccccc3)cc2)CC1` gave SW480 rerep 0%, TDP1 cell CPT inconclusive, DT40 TDP1 no CPT inconclusive, MCF10A rerep inconclusive, Chronic BCR inh -3% and IL-1B inflam inh inconclusive.
CCC(=O)N1c2ccccc2NC2=C(C(=O)CC(C)(C)C2)C1c1ccc(O)c(OC)c1 (configuration not stated) was read as SW480 rerep inconclusive, TDP1 cell CPT -8%, DT40 TDP1 no CPT 4%, MCF10A rerep -7%, Chronic BCR inh 3% and IL-1B inflam inh 0.
For CCOc1ccc(CCNC(=O)C2CC(=O)N(c3ccc4c(c3)OCCO4)C2)cc1OCC (configuration not stated) the results were SW480 rerep -6%, TDP1 cell CPT -21%, DT40 TDP1 no CPT -29%, MCF10A rerep 1%, Chronic BCR inh 4% and IL-1B inflam inh -5.
